Source: PubChem (National Center for Advancing Translational Sciences (NCATS))
Shiga inhibitor – A qHTS for Small Molecule Inhibitors of Shiga Toxin; 9.2% of 290,000 active; Vero cells, Shiga toxin protein synthesis inhibition reporter; inhibition, % at 38.7 µM; in the data active = inhibition mostly above about 28%, no sharp cut-off; inactive = mostly below about 43%
RE007 growth inh – qHTS Assay for Inhibitors of the HIV-1 protein Vpr; S. pombe RE007 Vpr strain, BacTiter-Glo ATP luminescence, 24 h; Potency, µM (highest dose often 92.2 µM), usual class: inhibitors; 0.21% of 360,000 active; AID 651644, 2012; active = well fitted falling curve with a large enough effect; inconclusive = small, poorly fitted or top-dose-only effect; inactive = no such curve, though single readings can be large or run the other way; note: nearly all actives have a fitted effect of over 50% in size
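Fission yeast strain RE007, carrying one chromosomally integrated HIV-1 vpr copy, was seeded at OD 0.01 in PMG+AL medium with 23 nL pinned compound. After 24 h at 30 °C and 99% humidity, viability was read by BacTiter-Glo luminescence.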
Giardia FBPA inh – qHTS Assay for Inhibitors of Fructose-1,6-bisphosphate Aldolase from Giardia Lamblia | AID 2451, 2010 | 0.71% of 290,000 active | Potency, µM (highest dose often 59.6 µM), actives largely listed as inhibitors | purified Giardia FBPA | A8B2U2; note: nearly all actives have a fitted effect of over 55% in size
Target sequence (A8B2U2 whole entry, looked up): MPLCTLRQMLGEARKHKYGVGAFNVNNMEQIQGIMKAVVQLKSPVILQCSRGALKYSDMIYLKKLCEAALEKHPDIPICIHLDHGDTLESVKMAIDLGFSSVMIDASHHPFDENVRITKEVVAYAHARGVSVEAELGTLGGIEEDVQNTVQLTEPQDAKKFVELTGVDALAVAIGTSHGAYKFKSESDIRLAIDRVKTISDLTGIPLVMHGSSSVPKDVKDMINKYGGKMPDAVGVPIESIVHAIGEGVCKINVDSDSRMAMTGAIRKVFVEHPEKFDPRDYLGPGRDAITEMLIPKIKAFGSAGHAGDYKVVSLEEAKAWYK
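40 nM FBPA preincubated 10 min at RT with compound (up to 57.5 uM final), then substrate plus GAPDH/TPI/NAD/arsenate coupling and diaphorase/resazurin added. Fluorescence read after 20 min at RT, 525/598 nm.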
Tb PYK inh – qHTS of Trypanosoma Brucei Inhibitors | pyruvate kinase (Trypanosoma brucei), Q57TT1 | TbPYK enzyme, Kinase-Glo Plus ATP luminescence, 45 min | 0.12% of 410,000 active | Potency, µM (doses to about 76.8 µM), most hits filed as inhibitors; note: nearly all actives have a fitted effect of over 50% in size
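Luminescence from Kinase-Glo Plus, added after a 45-minute room-temperature reaction, served as the end-point read-out. The enzyme and substrate were preincubated with compound before ADP (130 uM final) initiated turnover. Concentration-effect curves came from normalized qHTS data.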
CHX counter – Cycloheximide Counterscreen for Small Molecule Inhibitors of Shiga Toxin; cell reporter, cycloheximide protein synthesis inhibition counterscreen; max response, %; 12% of 300,000 active; in the data active = max response mostly above about 13%, no sharp cut-off; inactive = mostly below about 14%; note: read at 38.3 µM for the half of the compounds with a filed dose
LmPK inhibitor – qHTS Assay for Inhibitors of Leishmania Mexicana Pyruvate Kinase (LmPK); 0.37% of 290,000 active; AID 1721, 2009; Q27686; Potency, µM (titrated, usually from 57.5 µM), most hits filed as inhibitors; purified LmPK, Kinase-Glo ATP luminescence, 1 h
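Kinase-Glo luminescence read after 1 h RT reaction of 0.1 nM LmPK with 0.5 mM PEP and 0.1 mM ADP. Activity scaled between uninhibited and enzyme-free controls.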
Each line names hits and unclear results; the compound was inactive in the other large screens. This is one part of a sample in which hits are shown more often than they occur. Unless noted, calls come from the whole dose curve; as a rule, active = well fitted curve in the direction sought with a large enough effect; inconclusive = small, poorly fitted or top-dose-only effect, or another doubt; inactive = no such curve, though single readings can be large; an effect the other way counts as inactive or inconclusive.

Cc1cc(C)n(-c2nc(Nc3ccccc3)nc(-n3nc(C)cc3C)n2)n1	none
O=S(=O)([N-]c1nc2ccccc2nc1-[n+]1ccc(-c2ccncc2)cc1)c1ccccc1	Shiga inhibitor 92, CHX counter 34
CCN(CC)CCN1C(=O)c2oc3ccccc3c(=O)c2C1c1cccc(Br)c1 (centres undefined)	none
O=C(O)c1ccc(-c2nc(-c3ccc(Cl)cc3)cs2)cc1	Shiga inhibitor 81, CHX counter 32
O=C(CC1C(=O)NCCN1CC1CCCCC1)NCc1ccc(F)cc1F (centres undefined)	Shiga inhibitor 41, CHX counter 20
Cn1cccc1-c1nc2ccc(NC(=O)c3ccc([N+](=O)[O-])cc3)cc2[nH]1	none
Cc1cccc2c1-c1sc(C(=O)N3CCc4ccccc4C3)cc1CO2	none
CCN(CC)C(=O)c1c(NC(=O)c2ccccc2F)sc2c1CCC(C(C)(C)C)C2 (centres undefined)	none (no result: Shiga inhibitor, RE007 growth inh, Giardia FBPA inh, CHX counter, LmPK inhibitor)
CCc1ccccc1NC(=O)Nc1cc(C(=O)NCc2cccc(F)c2)ccc1N1CCCC1	none (no result: Shiga inhibitor, RE007 growth inh, Giardia FBPA inh, CHX counter, LmPK inhibitor)
Cc1cc(C(=O)N/N=C/c2cn[nH]c2-c2ccccc2)cs1	none
COc1ccc(-n2nc(C(=O)Nc3ccc(Br)cc3C)c3c4ccccc4n(C)c3c2=O)cc1	none (no result: Shiga inhibitor, RE007 growth inh, Giardia FBPA inh, CHX counter, LmPK inhibitor)
O=S1(=O)C2CC3C=CC2(O3)C(O)C(Cc2ccccc2)N1Cc1cccc(F)c1 (centres undefined)	none (no result: RE007 growth inh, Tb PYK inh, LmPK inhibitor)
CCCCOC(=O)c1ccc(NC(=O)c2ccoc2C)cc1	Shiga inhibitor 69.8, CHX counter 28.8
COc1ccc(O)c(C(=O)c2cc(C#N)c(=O)n(-c3c(C)n(C)n(-c4ccccc4)c3=O)c2)c1	CHX counter 22
CC(=O)Nc1ccc(-c2csc(NCc3ccccc3)n2)cc1	Shiga inhibitor 62, CHX counter 25
CCc1ccc(CNC(=O)CN2C(=O)CSc3c2c(C)nn3-c2ccccc2)cc1	none (no result: Shiga inhibitor, RE007 growth inh, Giardia FBPA inh, CHX counter, LmPK inhibitor)
Cc1cc(C)n(C(=O)c2cc3sccc3[nH]2)n1	Shiga inhibitor 64, CHX counter 30
C/C(CC(=O)NC12CC3CC(CC(C3)C1)C2)=N\NC(=O)Cc1cccs1	none (no result: RE007 growth inh)
Cc1ccccc1-c1noc(-c2ccc(NCc3ccco3)c([N+](=O)[O-])c2)n1	none (no result: Shiga inhibitor, RE007 growth inh, Giardia FBPA inh, CHX counter, LmPK inhibitor)
CSc1ccccc1C(=O)C1CCCN(C(=O)c2ccc(N3CCOCC3)cc2)C1 (centres undefined)	Shiga inhibitor 34, CHX counter 17
CC(C)Sc1ncc(Cl)c(C(=O)N(Cc2ccc(F)cc2)C2CCS(=O)(=O)C2)n1 (centres undefined)	none (no result: Shiga inhibitor, RE007 growth inh, Giardia FBPA inh, CHX counter, LmPK inhibitor)
CCOC(=O)N1CCN(C2CC(=O)N(c3ccc(Cl)c(Cl)c3)C2=O)CC1 (centres undefined)	RE007 growth inh 11µM
O=C(O)c1cccc(NC(=O)c2cccc(NC(=O)C3CCCO3)c2)c1 (centres undefined)	none
O=[N+]([O-])c1ccc(N2CCN(c3ccccn3)CC2)c(Cl)c1	Shiga inhibitor 58.7
COc1cc(OC)cc(C(=O)NCCOc2ccccc2)c1	Shiga inhibitor 77, CHX counter 31
Cc1c(C(=O)NCc2ccccc2Cl)sc2nc3n(c(=O)c12)CCCC3	none (no result: Shiga inhibitor, RE007 growth inh, Giardia FBPA inh, CHX counter, LmPK inhibitor)
COC(=O)c1ccc(C(=O)Nc2nc3cc(N)c(C)cc3s2)cc1	none
COc1ccc(CN2CN(S(=O)(=O)c3cccs3)c3nc4ccccc4nc32)cc1	Shiga inhibitor 80, Giardia FBPA inh inconclusive, CHX counter 48
Cc1ccc(NCc2nc3ccccc3n2C)cc1	Shiga inhibitor 95, CHX counter 49, LmPK inhibitor inconclusive
Cc1cccc(NC(=O)NC2CCCCCCC2)c1	Shiga inhibitor 92.6, CHX counter 41.5 (no result: Giardia FBPA inh)
COc1ccc(NC(=O)c2cccnc2SC)cc1OC	none
CCC(=O)c1ccc(OCc2ccc(C(=O)OC)cc2)c(OC)c1	none (no result: Giardia FBPA inh)
CC1(C)Cc2c(sc(NC(=O)c3ccc(Br)o3)c2C#N)CO1	Shiga inhibitor 71, CHX counter 45
O=C(CSc1nc2c([nH]c3ccccc32)c(=O)n1-c1ccc(Cl)cc1)N1CCc2ccccc21	none (no result: Shiga inhibitor, RE007 growth inh, Giardia FBPA inh, CHX counter, LmPK inhibitor)
O=c1oc(-c2ccccc2)nc2sc3c(c12)CCCC3	Shiga inhibitor 124, CHX counter 41, LmPK inhibitor inconclusive
CCCOc1ccc(CNC(=O)C(CC)n2nc(C)c3sc4ccccc4c3c2=O)cc1 (centres undefined)	none (no result: Shiga inhibitor, RE007 growth inh, Giardia FBPA inh, CHX counter, LmPK inhibitor)
Cc1ccc(C)c(N2CCN(C(=O)c3cc4cc5ccc(C)cc5nc4o3)CC2)c1	none (no result: Shiga inhibitor, RE007 growth inh, Giardia FBPA inh, CHX counter, LmPK inhibitor)
CN(CCOc1ccc(Cl)c(Cl)c1)Cc1ccccc1	Giardia FBPA inh inconclusive (no result: Shiga inhibitor)
CCCCN(CCCC)S(=O)(=O)c1ccc(NC(=O)Cc2cccs2)cc1	CHX counter 35
CCOC(=O)/C(C)=N/Nc1nc(-c2ccc(NC(C)=O)cc2)cs1	Giardia FBPA inh inconclusive, CHX counter 18
COc1ccc(Br)c2c1-c1nc(NC(=O)c3ccc(F)cc3)sc1C2	none (no result: Shiga inhibitor, RE007 growth inh, Giardia FBPA inh, CHX counter, LmPK inhibitor)
COc1cccc(C(=O)Nc2sc3c(c2C#N)CCN(C(C)=O)C3)c1	Giardia FBPA inh inconclusive, CHX counter 25
CC(=O)NC1=C(Nc2ccc(N(C)C)cc2)C(=O)c2ccccc2C1=O	Shiga inhibitor 116, RE007 growth inh inconclusive, CHX counter 46
COc1ccc(NC(=S)Nc2cc(C)ccn2)c(OC)c1	Shiga inhibitor 75, CHX counter 28
Oc1ccccc1Nc1ncnc2c1oc1ccccc12	CHX counter 39
CC1(C)OC(C(O)(c2cccc3c2oc2ccccc23)c2cccc3c2oc2ccccc23)C(C(O)(c2cccc3c2oc2ccccc23)c2cccc3c2oc2ccccc23)O1 (centres undefined)	none (no result: Shiga inhibitor, RE007 growth inh, Tb PYK inh, CHX counter, LmPK inhibitor)
C[C@@H]1CC[C@H]2C(=O)O[C@H](CN=[N+]=[N-])CN2[C@@H]1c1ccc(Br)cc1	none (no result: Shiga inhibitor, RE007 growth inh, Tb PYK inh, CHX counter, LmPK inhibitor)
CCN(CC)c1ccc(C(=O)O)cc1	none
Cn1c(SCc2ccc(F)cc2)nnc1-c1ccccn1	Shiga inhibitor 116, CHX counter 39
Cc1cccc(OCC(=O)Nc2ccc3c(c2)nc(CN2CCCCC2)n3C)c1	CHX counter 29.1
CCCc1nnc(NC(=S)Nc2ccccc2)s1	Shiga inhibitor 42, CHX counter 27
Cc1nc2cc(NC(=O)NCCCO)ccc2o1	none
Cc1cccc(C(=O)N/N=C/c2cc(Br)c(Br)o2)c1	Shiga inhibitor 33
NC(=O)C1CCN(C(=S)NCCc2ccccc2)CC1	CHX counter 18
CCOc1ccc(C(C)NC(=S)NCc2ccc(F)cc2)cc1 (centres undefined)	none
C/C(=N\NC(=O)c1ccccc1Cl)c1c(O)n(C2CCCCC2)c(=O)[nH]c1=O	Shiga inhibitor 35, CHX counter 32
COc1ccccc1C(=O)Nc1sc2c(c1C#N)CCC2	CHX counter 12.1 (no result: Shiga inhibitor)
CNC(=O)c1c(NC(=O)c2ccco2)sc2c1CCCC2	CHX counter 29 (no result: Giardia FBPA inh)
O=C(NCc1ccccc1)C(c1ccncc1)N(C(=O)c1ccccn1)c1ccccc1 (centres undefined)	Shiga inhibitor 60, CHX counter 25
Cc1cc(C)n(Cc2cccc(C(=O)N/N=C/c3cccnc3)c2)n1	CHX counter 10.0
Cc1ccc(C(=O)CSc2ccc(-c3ccccc3)nn2)cc1	none
